Assay results taken from PubChem BioAssay AID1569 (National Center for Advancing Translational Sciences (NCATS), 2009).
Records with an inconclusive call do not appear. Values without a mark were called inactive. Calls of active or inactive are those of the source. The call rests on the fitted dose curve; in most records, active means well fitted inhibition curve with a large enough effect; inconclusive means small, poorly fitted or top-dose-only effect, or effect the other way, or another doubt; inactive means no such curve, though single readings can be large or run the other way.

test: Confirmation Concentration-Response Assay for lipid storage modulators; conditions: Drosophila S3 cells, lipid droplet BODIPY/CellTracker ratio, 18-24 h; series mostly up to 46.1 µM; activity change, negative = inhibition: at the top concentration; further: nearly all actives have a fitted effect of over 80% in size
Excerpt: NIH Molecular Libraries Probe Production Centers Network [MLPCN] NIH Chemical Genomics Center [NCGC] MLPCN Grant: 1 R03 MH085686-01 Assay Submitter (PI): Beller, Mathias; Max-Planck-Institut fur Biophysikalische Chemie NCGC Assay Overview: Storing lipids as a reservoir for energy or the anabolism of elementary metabolites is a common feature of probably all cells and is conserved from bacteria to humans. The universal cellular lipid storage organelle is the so-called lipid storage droplet (LD). Although ubiquitous, LDs share a simple structure composed of a hydrophobic core that harbors the storage lipids, which is shielded by a droplet-specific phospholipid monolayer to which proteins are attached. The current model of LD biogenesis involves an incorporation of the lipid core into the membrane leaflets of the endoplasmic reticulum (ER) followed by a subsequent budding-like maturation of a LD, which ultimately pinches off. Once released, LD volume can increase by localized lipogenesis or fusion of existing droplets. Storage lipids are re-mobilized enzymatically by lipase activity. Lipase regulation in the adipocyte is heavily studied and involves multiple components including catecholamine signaling, the LD-associated proteins Perilipin and comparative gene identification-58 (CGI-58) and at least two lipases named hormone sensitive lipase (HSL) and adipocyte triglyceride lipase (ATGL). LD regulation outside of the adipocyte is poorly understood and only few components are known. However, there is an urgent need to learn more about ectopic fat depots as mislocalized storage of lipids, for example in the liver or muscle, is an eminent health problem associated with insulin resistance or the metabolic syndrome. We developed a laser-scanning cytometer assay to enable 1,536-well screening and combined the results of the small molecules screen with an RNAi database based on lipid storage. Exo1 identified in the primary screen (AID 1519) and several analogs were measured in the lipid storage assay as 24-point concentration-response curves to confirm potency and SAR.
We dispensed 4 uL of cells at 1.25 x 10^6 cells/mL into LoBase Aurora COC 1,536-well plates (black walled, clear bottom) with a bottle-valve solenoid-based dispenser (Aurora) to obtain 5,000 cells/well. Triacsin C (Sigma-Aldrich T-4540), an inhibitor of long-chain fatty acyl CoA synthetase that blocks synthesis of triglycerides, was used as a positive control for lipid under-storage. A total of 23 nL of compound solution of different concentrations were transferred to the assay plates using a Kalypsys pin tool equipped with a 1,536-pin array containing 10-nL slotted pins (FP1S10, 0.457-mm diameter, 50.8 mm long; V&P Scientific). One microliter of oleic acid (400 uM) was added, and the plate was lidded with stainless steel rubber gasket lined lids containing pinholes. After 18-24 h incubation at 24 degree Celsius and 95% humidity, 4 uL of the dyes BODIPY 493/503 (Molecular Probes) and the Cell Tracker Red CMTPX dye (Molecular Probes) were added to the wells to stain lipid droplets and enumerate cell number, respectively. Fluorescence was detected by excitation of the fluorophores with a 488-nm laser on an Acumen Explorer (TTP Lab Tech). The total intensity in channel 1 (500-530 nm) reflected lipid droplet accumulation. Cells were detected using channel 3 (575- 640 nm) with 5-um width and 100-um depth filters. The ratio of the total intensity in PMT channel 1 over total intensity of channel 3 was also calculated. Percent activity was computed relative to an internal control (100% inhibited lipid droplet deposition due to the presence of 20 uM Triacsin C), which was added to 32 wells/plate.
Potency means the concentration at half of the fitted maximal effect.

| SMILES | Potency | activity change, negative = inhibition |
| --- | --- | --- |
| CCOC(=O)C1CCN(C(=O)C2(NC(=O)NC3CCCCC3)CCCCC2)CC1 | 1410 nM (active) | – |
| CCn1c(COc2ccc(Cl)cc2)nnc1SCC(=O)Nc1ccc2c(c1)OCCO2 | 11200 nM (active) | – |
| O=C(NC1CCCc2c1cnn2-c1ccc(F)cc1F)c1cnccn1 (stereo not given) | 445 nM (active) | – |
| CCOc1ccc(CCNC(=O)CSCc2ccc(C)cc2)cc1OCC | – | -24% |
| CCCCCCCCCC[n+]1cccc2c3ccccc3ccc21 | 1770 nM (active) | – |
| COc1ccc(/C=C(/NC(=O)c2cccs2)C(=O)Nc2ccc(C)cc2)cc1OC | 250 nM (active) | – |
| Cn1nc(C(C)(C)C)cc1C(=O)NCc1ccc2c(c1)OCO2 | 2500 nM (active) | – |
| Cc1cccc(OCc2nnc(SCC(=O)N3c4ccccc4CC3C)n2C)c1C (stereo not given) | 6280 nM (active) | – |
| CCc1ccc(CN(C)C(=O)c2ccc3c(=O)n4c(nc3c2)CCC4)cc1 | – | 5.52% |
| O=C(Nc1cccc(F)c1)NC1(C(=O)N2CCC(O)CC2)CCCCC1 | – | 23.6% |
| Cc1sc2ncnc(NCC3COc4ccccc4O3)c2c1C (stereo not given) | 1990 nM (active) | – |
| COc1ccc(NC(=O)NC2(C(=O)N3CCOCC3)CCCCC2)cc1 | – | 25.8% |
| COc1ccc(NC(=O)NC2(C(=O)N3CCN4CCCC4C3)CCCCC2)cc1 (stereo not given) | – | 10.5% |
| CCOc1ccc(CCNC(=O)COC(=O)c2ccc(Cl)nc2)cc1OCC | – | -20.7% |
| Cc1ccc(NC(=O)CN(C)C(=O)Cn2ncc(Cl)c(Cl)c2=O)cc1 | 28100 nM (active) | – |
| O=C(NC1CCCc2c1cnn2-c1cc(F)cc(F)c1)c1cc[n+]([O-])cc1 (stereo not given) | – | 22.7% |
| CCOc1ccc(CCNC(=O)c2cc3sccc3n2C)cc1OCC | 705 nM (active) | – |
| Cc1ccc(NC(=O)CNC(=O)CC23CC4CC(CC(C4)C2)C3)c(O)c1 | 2230 nM (active) | – |
| O=C1c2ccccc2C(=O)c2c(Nc3ccc(CCO)cc3)ccc(O)c21 | 25000 nM (active) | – |
| CCC(C)(C)NC(=O)C(c1ccc(OC)cc1)N(CCOC)C(=O)CCC(=O)Nc1nccs1 (stereo not given) | 19900 nM (active) | – |

| SMILES | Potency | activity change, negative = inhibition |
| --- | --- | --- |
| CCn1c(Cc2ccc(OC)cc2)nnc1SCC(=O)Nc1cccc(C(=O)OC)c1 | – | -19.6% |
| COc1ccc(CCNC(=O)CSc2ccc3ccccc3c2)cc1OC | 1410 nM (active) | – |
| COc1ccc(CCNC(=O)CSC2=NS(=O)(=O)c3ccccc3N2)cc1OC | – | 8% |
| CNc1cccc2c1C(=O)c1ccccc1C2=O | 6280 nM (active) | – |
| COC(=O)c1ccccc1NC(=O)c1ccc(F)cc1F | 1410 nM [activator] (active) | – |
| CCOC(=O)C1CCN(C(=O)C2(NC(=O)Nc3cccc(F)c3)CCCCC2)CC1 | 3970 nM (active) | – |
| COc1ccc(CCNC(=O)c2noc(C(C)C)c2[N+](=O)[O-])cc1OC | – | 14.7% |
| CCC(C)(C)NC(=O)C(c1cccn1C)N(Cc1ccc(OC)cc1)C(=O)Cn1nnc2ccccc21 (stereo not given) | 2500 nM (active) | – |
| O=C(Nc1cccc(S(=O)(=O)N2CCCCC2)c1)c1ccccc1NS(=O)(=O)c1ccc(F)cc1 | 28100 nM (active) | – |
| c1ccc(-c2csc3ncnc(NCC4COc5ccccc5O4)c23)cc1 (stereo not given) | 1990 nM (active) | – |
| Nc1c(C(=O)C2CC2)sc2nc(-c3ccccc3)cc(C(F)(F)F)c12 | 1580 nM (active) | – |
| CC1CCN(C(=O)C2(NC(=O)Nc3cccc(F)c3)CCCCC2)CC1 | 7910 nM (active) | – |
| CCOC(=O)C1CCN(C(=O)C2(NC(=O)Nc3ccccc3Cl)CCCCC2)CC1 | 628 nM (active) | – |
| Cc1ccc(S(=O)(=O)NCCC2=CCCCC2)cc1C(N)=O | 22300 nM (active) | – |
| Cc1cc(C(=O)O[C@H]2[C@H](Cc3ccccc3)NS(=O)(=O)[C@H]3C[C@@H]4C=C[C@]23O4)ccc1[N+](=O)[O-] | – | -10.7% |
| CCOC(=O)c1cc2c(ccn2-c2ccc(F)cc2)n1CC(=O)N(CC)CC | 2170 nM (active) | – |
| COc1ccc2c(c1)O[C@@H](c1cccc(C(F)(F)F)c1)[C@H](OC(=O)NCCc1ccc(OC)c(OC)c1)C2=O | 4990 nM (active) | – |
| COC(=O)c1ccccc1NC(=O)c1ccc(C#N)cc1 | 1120 nM [activator] (active) | – |
| CCOc1ccc(CCNC(=O)COC(=O)/C=C/c2ccccc2)cc1OCC | 3530 nM (active) | – |
| COc1cccc(/C=C/C(=O)NCCc2ccc(OC)c(OC)c2)c1 | 1770 nM (active) | – |
